Experimental data: ChEMBL document CHEMBL3988442, “University of Dundee, Small-Polar-MMV Screening Library” (2021)
Hit rate of the full screen: of about 53,000 compounds, about 900 (1.7%) showed an effect of 50% or more. Only a selection was taken, and strong results are over-represented in it overall.

tested on: Mycobacterium tuberculosis; test: Cornell - Phenotypic assay to identify agents that inhibit growth of Mycobacterium tuberculosis; type: functional; set-up: scale not given: direction of the effect not stated beside the values; settings: 10 mM as filed; unlikely as a test dose

First: Cc1cc(C)n2c(CNCc3ccc(OC(F)F)cc3)cnc2n1
Second: COc1ccc(CC(=O)NCCCc2nnc3nc(C)cc(C)n23)cc1
The “Percent Effect” value of the first is higher: -7.615% for the first, -52.99% for the second.

Compared with `Cn1ncc2c(N3CCCN(C(=O)c4ccsc4)CC3)ncnc21`, `c1csc(N2CCCN(c3ncnc4sccc34)CC2)n1` is lower in “Percent Effect” value: 16.86% for the first, 9.712% for the second.

Compared with `CCCc1ccc(CN2CCC3(CCC(=O)N(CCO)C3)CC2)o1`, `Cc1c(CN2CCC(C(=O)O)(n3cccn3)CC2)oc2ccccc12` is lower in “Percent Effect” value: 9.804% for the first, -1.551% for the second.

Compared with `COc1ccccc1C(=O)N1CCOC2(CCCN(C(C)=O)C2)C1` (stereo unspecified), `O=C(O)C(F)(F)F.O=C(c1ccccc1F)N1CCC2(CC1)CC(Oc1ccccn1)CO2` (stereo unspecified) is lower in “Percent Effect” value: 23.26% for the first, 20.39% for the second.

Going from `Fc1ccc(C2CCCN2Cc2nnnn2C2CC2)cc1` (stereo unspecified) to `CCC(=O)N1CCCC(c2nc(N(C)C)ncc2-c2ccc(F)cc2)C1` (stereo unspecified), the “Percent Effect” value rises from -22.59% to 78.09%.

Going from `O=C(NCCCN1CCCC1=O)c1nc(-c2ccc3[nH]ccc3c2)no1` to `Cc1cc(CN(C)C(=O)CN2CCCCCC2=O)no1`, the “Percent Effect” value rises from 3.66% to 6.807%.

Going from `Cn1cccc1C(=O)N1CCC2(CC1)COC(COc1ccccn1)C2.O=C(O)C(F)(F)F` (stereo unspecified) to `O=C(O)C(F)(F)F.O=C1CC(c2ccncc2)C2(CCN(C(=O)c3ccc[nH]3)CC2)N1` (stereo unspecified), the “Percent Effect” value falls from 9.973% to -25.12%.

Compared with `CC(C)C(NC(=O)N1CCN(c2ccc(Cl)cc2)CC1)C(=O)NC1CC1` (stereo unspecified), `CC(C)[C@H](NC(=O)N1CCN(c2ccc(Cl)cc2)CC1)C(=O)NC1CC1` is lower in “Percent Effect” value: 93.48% for the first, 4.583% for the second.

First: CN(C(=O)NC1CC1)C1CCN(c2ccc(Cl)cc2)CC1
Second: CC(C)NC(=O)[C@H](C)NC(=O)N1CCN(c2ccc(Cl)cc2)CC1
The “Percent Effect” value of the first is higher: 17.37% for the first, -2.997% for the second.

Compared with `CC(C)NC(=O)[C@@H](NC(=O)N1CCN(c2ccc(Cl)cc2)CC1)C(C)C`, `CC(C)NC(=O)C(NC(=O)N1CCN(c2ccc(Cl)cc2)CC1)C(C)C` (stereo unspecified) is higher in “Percent Effect” value: 70.57% for the first, 76.86% for the second.

Compared with `CC(NC(=O)N1CCN(c2ccc(Cl)cc2)CC1)C(=O)N1CCSCC1` (stereo unspecified), `C[C@H](NC(=O)N1CCN(c2ccc(Cl)cc2)CC1)C(=O)N1CCSCC1` is lower in “Percent Effect” value: 21.43% for the first, 11.26% for the second.

Going from `CC(C)NC(=O)C(C)NC(=O)N1CCN(c2ccc(Cl)cc2)CC1` (stereo unspecified) to `CC(=O)Nc1nc(C(=O)NCc2ccc(N3CCCCC3)cc2)cs1`, the “Percent Effect” value rises from -27.07% to -6.079%.

Compared with `Fc1ccccc1NCc1nc2n(n1)CCCCC2`, `Cl.NCC(=O)N1CCCC1c1n[nH]cc1-c1ccccc1F` (stereo unspecified) is lower in “Percent Effect” value: 6.356% for the first, -8.12% for the second.

Compared with `NC(=O)CN1CCCC(c2cncc(Nc3ncccn3)n2)C1` (stereo unspecified), `Cc1nc(Nc2cnccn2)cc(C2CCCN(C(C)C)C2)n1` (stereo unspecified) is lower in “Percent Effect” value: 28.6% for the first, -5.253% for the second.

Compared with `COCCN1C(=O)CC[C@]12CC[C@@H](NC(=O)c1cnccn1)CC2`, `O=C(Nc1nc2c(s1)CCC2)NC1CCCC1` is higher in “Percent Effect” value: 8.611% for the first, 34.54% for the second.

First: CCCc1nnnn1CC(=O)NCc1cccc(C)c1
Second: CC(=O)NCCNC(=O)CCn1c(C)cc2ccccc21
The “Percent Effect” value of the first is lower: 14.77% for the first, 15.36% for the second.

First: CCOC(=O)C1(Cc2ccccc2-c2ccccc2OC)CCNCC1.Cl
Second: Cc1ccccc1CC1(C(=O)O)CCCN(c2ncnc3[nH]ccc23)C1 (stereo unspecified)
The “Percent Effect” value of the first is lower: 1.496% for the first, 8.891% for the second.

Compared with `CNc1[nH]nc(N)c1NC(=O)c1ccccc1`, `CNc1[nH]nc(N)c1C(=O)Nc1ccccc1` is lower in “Percent Effect” value: 107.3% for the first, -18.4% for the second.

Compared with `CNc1[nH]nc(N)c1C(=O)Nc1ccc(OC)cc1`, `COc1ccc(F)c(-c2ncccc2NC(=O)C(C)C)c1` is lower in “Percent Effect” value: -4.193% for the first, -36.39% for the second.

First: FC(F)(F)c1cc(C2CCN(c3cnccn3)CC2)n2ccnc2n1
Second: FC(F)(F)c1cc(C2CCCN(c3cnccn3)C2)n2ccnc2n1 (stereo unspecified)
The “Percent Effect” value of the first is higher: 47.21% for the first, 5.193% for the second.

Going from `Cc1cc(C)nc(Nc2nccnc2C2CCCN(C(C)C)C2)n1` (stereo unspecified) to `CC(C)N1CCCC(c2cc(C(F)(F)F)nc3nccn23)C1` (stereo unspecified), the “Percent Effect” value rises from 29.5% to 55.76%.

Going from `FC(F)(F)c1cc(C2CCCN(c3ncccn3)C2)n2ccnc2n1` (stereo unspecified) to `CN(C)c1nccc(C2CCN(c3ncccn3)CC2)n1`, the “Percent Effect” value falls from 58.69% to 38.24%.

Compared with `NC(=O)c1ccc(C2CCCN2C(=O)CCc2nc3ccccc3s2)s1` (stereo unspecified), `O=C(Nc1ccccn1)C1CCN(C(=O)COc2ccccc2F)C1` (stereo unspecified) is lower in “Percent Effect” value: -11.96% for the first, -42.88% for the second.

Going from `Cc1ccccc1CC1(CO)CCCN(c2ncncc2C(C)C)C1` (stereo unspecified) to `Cc1cnc(C)c(N2CCCC(CO)(Cc3ccccc3C)C2)n1` (stereo unspecified), the “Percent Effect” value falls from 81.01% to 5.498%.

First: CC(=O)c1ccc(N2CCCC(CO)(Cc3ccccc3C)C2)nc1 (stereo unspecified)
Second: Cc1ccccc1CC1(CO)CCCN(c2ncnc3sccc23)C1 (stereo unspecified)
The “Percent Effect” value of the first is lower: 13.02% for the first, 79.2% for the second.

Going from `Cc1cc(NC(=O)CN2CCCC2c2noc(C3CC3)n2)n(C)n1` (stereo unspecified) to `Cc1ccc(N2C[C@@H]3OCCN(Cc4c(C)noc4C)[C@@H]3C2)nn1`, the “Percent Effect” value rises from -35.39% to 2.66%.

First: CN(C)c1nccc(C2CN(c3ccccc3)CCO2)n1 (stereo unspecified)
Second: CN(C)c1nccc(C2CN(c3cnccn3)CCO2)n1 (stereo unspecified)
The “Percent Effect” value of the first is higher: 59.44% for the first, -32.07% for the second.

First: CC(=O)N1CCOC(c2ccnc(N(C)C)n2)C1 (stereo unspecified)
Second: CC(C)N1CCOC(c2ccnc(N(C)C)n2)C1 (stereo unspecified)
The “Percent Effect” value of the first is lower: 23.94% for the first, 50.07% for the second.

First: CC(=O)N1CCCC(c2ccnc(N(C)C)n2)C1 (stereo unspecified)
Second: CC(=O)N1CCCC(c2nc(N(C)C)ncc2-c2ccccc2)C1 (stereo unspecified)
The “Percent Effect” value of the first is lower: -19.51% for the first, 12.04% for the second.

First: O=C(Cn1ccnc1)N1C[C@@H]2CC[C@H](Oc3ccccc3F)[C@@H]2C1
Second: COCC(=O)N1CCCC(c2nc(N(C)C)ncc2-c2ccccc2)C1 (stereo unspecified)
The “Percent Effect” value of the first is lower: -34.19% for the first, 21.17% for the second.

First: Cl.O=C(NCCO)c1sc2ncccc2c1C1CNCCO1 (stereo unspecified)
Second: CN(C)c1ncccc1CNC(=O)CCNc1ncccn1
The “Percent Effect” value of the first is lower: 5.786% for the first, 29.98% for the second.

Going from `CN(CCN1CCOC1=O)CC(=O)Nc1cc(F)cc(F)c1` to `COCCN(C)C(C(=O)O)c1ccc(Cl)c(F)c1` (stereo unspecified), the “Percent Effect” value falls from -4.563% to -23.65%.

Compared with `CCN1CC(COC(=O)c2ccccc2Cl)CC1=O` (stereo unspecified), `CN(C)S(=O)(=O)NC1CC(=O)N(c2ccccc2Cl)C1` (stereo unspecified) is higher in “Percent Effect” value: 9.93% for the first, 14.57% for the second.

First: CCOC(=O)c1c(NC(=O)C2CCN(C(C)=O)CC2)sc(C)c1CC
Second: CCc1c(C)sc(NC(=O)CN2CCN(CC)CC2)c1C(=O)OC
The “Percent Effect” value of the first is lower: 0.6351% for the first, 85.25% for the second.

First: CCc1c(C)sc(NC(=O)CN2CCOCC2)c1C(=O)OC
Second: COCC(=O)N1C[C@@H]2OCCN(Cc3c(C)noc3C)[C@@H]2C1
The “Percent Effect” value of the first is higher: 13.88% for the first, -0.2298% for the second.

Going from `NC(=O)N1CCc2ncc(CNC(=O)CC3CC3)n2CC1` to `O=C(C1CC1)N1CCC2(CCCN2Cc2ccc(F)cc2)CC1.O=C(O)C(F)(F)F`, the “Percent Effect” value rises from -19.97% to 3.548%.

Going from `CCN1Cc2cc(OC)ccc2N(CC(C)(C)O)CCC1=O` to `COc1cc(Oc2ccc(C(N)=O)cn2)ccc1CN1CCCC1`, the “Percent Effect” value rises from -17.4% to 6.938%.

Compared with `Cc1cnc(-c2nc(NC3CC3)ncc2-c2cc(C)no2)cn1`, `Cc1cnc(-c2nc(NC3CCCC3)ncc2-c2onc(C)c2C)cn1` is higher in “Percent Effect” value: -18.55% for the first, 7.273% for the second.

First: Cc1cc(-c2cnc(NC3CC3)nc2-c2ccoc2)on1
Second: Cc1cc(-c2cnc(NC3CCCC3)nc2-c2ccoc2)on1
The “Percent Effect” value of the first is lower: -15.23% for the first, 81.21% for the second.

Going from `Cc1cc(-c2cnc(NC3CCCC3)nc2-c2ccc(C)o2)on1` to `Cc1cc(-c2cnc(NC3CCCC3)nc2-c2ccoc2C)on1`, the “Percent Effect” value falls from 92.52% to 18.15%.

Going from `COCCNc1ncc(-c2cc(C)no2)c(-c2ccco2)n1` to `Cc1cc(-c2cnc(NC3CC3)nc2-c2ccco2)on1`, the “Percent Effect” value rises from -34.06% to 47.86%.

First: Cc1cc(-c2cnc(NC3CCCC3)nc2-c2ccco2)on1
Second: Cc1cc(-c2cnc(NC3CCCCC3)nc2-c2ccco2)on1
The “Percent Effect” value of the first is lower: 78.21% for the first, 97.15% for the second.

Going from `Cc1noc(-c2cnc(NC(C)C)nc2-c2ccco2)c1C` to `Cc1noc(-c2cnc(NC3CC3)nc2-c2ccco2)c1C`, the “Percent Effect” value falls from 32.42% to 21.85%.

First: Cc1noc(-c2cnc(NCC3CCCO3)nc2-c2ccco2)c1C (stereo unspecified)
Second: Cc1cc(-c2cnc(NC3CC3)nc2-c2ccoc2C)on1
The “Percent Effect” value of the first is higher: 34.64% for the first, 6.588% for the second.

Going from `CCc1noc(CN2CCN(CC(O)c3ccccc3)CC2)n1` (stereo unspecified) to `COc1cc(Oc2cnc3ccccc3n2)ccc1CN1CCCC1`, the “Percent Effect” value rises from -1.918% to 89.59%.

First: CC(C)=CCN1C[C@@H]2CN(C(=O)c3cnccc3C)C[C@]2(C(=O)O)C1
Second: O=C(N1CCCC(n2cncn2)C1)C1(c2cccc(F)c2)CCCC1 (stereo unspecified)
The “Percent Effect” value of the first is higher: 13.3% for the first, -7.361% for the second.

Compared with `CC(C)[C@H](N)C(=O)N1CCSc2ccccc2C1.Cl`, `CCN(C)c1ncnc2c1CCN(S(=O)(=O)c1ccccc1)CC2.O=C(O)C(F)(F)F` is lower in “Percent Effect” value: 15.34% for the first, 2.965% for the second.

First: CS(=O)(=O)N1CC(c2ccnc(Nc3ccccn3)n2)C1
Second: Cc1occc1-c1nc(NC2CCCC2)ncc1-c1ccccn1
The “Percent Effect” value of the first is lower: 3.174% for the first, 85.8% for the second.

Going from `COc1ccc(Oc2ccc(C(F)(F)F)cn2)cc1CN1CCCC1` to `COc1cc(Oc2ccc(C(F)(F)F)cn2)ccc1CN1CCCC1`, the “Percent Effect” value falls from 50.99% to 21.65%.

Going from `Fc1cc(Oc2ccc(C(F)(F)F)cn2)cc(F)c1CN1CCCC1` to `COc1cc(Oc2ccc(C#N)cn2)ccc1CN1CCCC1`, the “Percent Effect” value rises from 17.52% to 27.7%.

First: CC(C)N1CCCC1c1nc(N(C)C)ncc1I (stereo unspecified)
Second: Cc1noc(C)c1CN1CCO[C@H]2CNC[C@H]21.Cl.Cl
The “Percent Effect” value of the first is lower: 5.368% for the first, 71.41% for the second.

Going from `Cc1c(Br)c(C(F)F)nn1C(C)C(=O)O` (stereo unspecified) to `C=C(C)CNc1nc(CS(=O)(=O)c2ccccc2)cs1`, the “Percent Effect” value falls from 18.88% to 8.279%.

First: CNc1nc(CS(=O)(=O)c2ccccc2)cs1
Second: CCCNc1nc(CS(=O)(=O)c2ccccc2)cs1
The “Percent Effect” value of the first is higher: 106.2% for the first, -0.8742% for the second.
